# Experimental data taken from ChEMBL document CHEMBL1157539, “Thousands of chemical starting points for antimalarial lead identification” (Nature, 2010).
# Assays:
# Type in all cases: functional
# Plasmodium falciparum [1] = experiment: GSK_TCMDC: Inhibition of Plasmodium falciparum 3D7 in whole red blood cells, using parasite LDH activity as an index of growth. Test compounds present at 2uM
# Plasmodium falciparum [2] = experiment: GSK_TCMDC: Inhibition of Plasmodium falciparum Dd2 in whole red blood cells, using parasite LDH activity as an index of growth. Test compounds present at 2uM
# HepG2 = experiment: GSK_TCMDC: Percent inhibition of human HepG2 cell line. Test compounds present at 10uM.
Structure (SMILES),Inhibition (Plasmodium falciparum [1]) [%],Inhibition (Plasmodium falciparum [2]) [%],Inhibition (HepG2) [%]
Cc1ccc(NC(=O)Nc2ccccc2)cc1-c1ccc(C(=O)Nc2ccncc2)cc1,99,52,67
Cc1nc(-c2ccc(-c3ccc(C(=O)Nc4ccc(I)c(OCCN5CCCC5)c4)cc3)c(C)c2)no1.Cl,95,35,96
Cc1cccc2nc(-c3cccc(-c4ccc(NC(=O)Cc5c[nH]cn5)cc4)c3)[nH]c12,100,93,4
CC(C)(C)c1ccc(OC(=O)c2ccc(NC(=O)N[C@@H](Cc3ccc(O)cc3)C(=O)NC3CCN(Cc4ccc(O)cc4)C3)cc2)cc1.O=C(O)C(F)(F)F (some centres undefined),92,67,0
CCOc1cc2ncnc(Nc3ccc(OCc4ccccc4Br)c(OC)c3)c2cc1OCC.Cl,100,82,1
COc1ccc(-c2cc(C(=O)Nc3ccc(CCCN(C)Cc4ccc(OC)c(OC)c4)cc3)c3ccccc3n2)cc1,92,47,40
Cc1nc(-c2cccc3c(NC(=O)Nc4ccc5nccc(N6CCN(C)CC6)c5c4)cccc23)no1.Cl,100,84,0
CC(=O)Nc1ccc(CN(Cc2ccc(F)cc2)Cc2ccc3c(c2)OCO3)cc1,91,87,3
CC(CN)OCn1cnc2c(N)ncnc21.Cl (centres undefined),95,3,17
COc1ccc(C=NN=c2cc(C)[nH]c3ccccc23)c2ccccc12,99,69,26
COc1c(C)[nH]c(C)c(-c2ccc(Oc3cccc(C(F)(F)F)c3)cc2)c1=O,98,96,40
Cc1cc(Cl)c(S(=O)(=O)NC(C)(C)C)cc1OCC(=O)NC1CCCCC1,93,53,10
COc1ccc2c(NN=Cc3ccc(Cl)cc3)ccnc2c1,100,100,8
Cc1cccc(C)c1CNc1ccnc2cc(C#N)ccc12.Cl,100,99,20
Cl.N=C(N)c1ccc(OCc2cccc(COc3ccc(C(=N)N)cc3I)c2)c(I)c1,100,100,7
CS(=O)(=O)CCNCc1cccc(-c2cc3c(Nc4ccc(OCc5ccccc5)cc4)ncnc3cn2)c1.Cl,100,26,3
CCNc1cc(C(=O)N[C@@H](Cc2ccccc2)[C@H](O)CNC2CCCC2)cc(N2CCCC2=O)c1,98,98,8
Cl.N#Cc1ccc2c(c1)CCN(CCC1CCC(NC(=O)/C=C/c3cc(Br)cs3)CC1)CC2 (centres undefined),93,1,3
O=C(/C=C/c1ccc(Cl)c(Cl)c1)NCCCCCN1CCC(NC(=O)Nc2ccc(F)c(Cl)c2)CC1,100,11,98
Fc1cccc(COc2ccc(Nc3ncnc4sc(C#C[C@H]5CC[C@H](CNCC(F)(F)F)N5)cc34)cc2Cl)c1,100,51,10
Cc1ccc2c(NC(=O)Nc3ccc(N(C)C)cc3)cc(C)nc2c1,98,20,0
O=C(Cc1ccc(Nc2nccc(Nc3cccc4[nH]ncc34)n2)cc1)Nc1ccc(C(F)(F)F)cc1,100,69,12
CCN1CCC(N(Cc2ccc(-c3ccc(C(F)(F)F)s3)cc2)C(=O)Cn2c(CCc3cccc(F)c3F)nc(=O)c3ccccc32)CC1.O=C(O)C(O)C(O)C(=O)O,93,95,47
O=c1c(NCCCN(Cc2ccc(F)cc2)c2ccccn2)c(NCc2ccncc2)c1=O,100,95,30
Oc1ccc(-c2ccccc2)cc1CN1CCCCC1,93,70,3
COc1ccc(CNc2nc(NCc3ccc(C(F)(F)F)cc3)c3cc(OC)c(OC)cc3n2)cc1OC,100,100,80
CC1(C)C=C(c2ccncc2)c2cc(Cl)ccc2O1.Cl,97,22,0
O=C(NCc1ccc(F)cc1)Nc1ccc(-c2cccc(-c3nc4cc(F)ccc4[nH]3)c2)cc1,100,99,31
